# According to PubChem BioAssay (NCI):
# This is part of a sample that, as a whole, favours compounds with a hit. Of some 83,000 tested, about 20% had one in any assay.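 In brief: 96-well plates, 48 h treatment, single concentration, percent growth endpoint.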 Unmarked numbers belong to inactive results. Calls of active or inactive are those of the source. Rule for the calls: active = growth percent below 10; inactive = the rest.
# Legend:
# Test in all cases: NCI-60 one-dose screen, 48 h (100 = growth as untreated, 0 = no growth, -100 = all killed)
# Conditions in all cases: 10 µM unless noted
# NCI-H23 lung = tested on: NCI-H23 lung
# NCI-H226 lung = tested on: NCI-H226 lung
# NCI-H322M lung = tested on: NCI-H322M lung
# HOP-62 NSCLC = tested on: HOP-62 NSCLC
# NCI-H460 lung = tested on: NCI-H460 lung
# HOP-92 NSCLC = tested on: HOP-92 NSCLC
# NCI-H522 lung = tested on: NCI-H522 lung
# A549/ATCC NSCLC = tested on: A549/ATCC NSCLC
# 786-0 renal = tested on: 786-0 renal
# COLO 205 colon = tested on: COLO 205 colon
# DU-145 prostate = tested on: DU-145 prostate
# MALME-3M melanoma = tested on: MALME-3M melanoma
# MDA-MB-231 breast = tested on: MDA-MB-231 breast
# RXF 393 renal = tested on: RXF 393 renal
# SF-268 CNS = tested on: SF-268 CNS
# SF-295 CNS = tested on: SF-295 CNS
# SF-539 CNS = tested on: SF-539 CNS
# UACC-257 melanoma = tested on: UACC-257 melanoma
# M14 melanoma = tested on: M14 melanoma
# K-562 leukemia = tested on: K-562 leukemia
SMILES,growth (NCI-H23 lung),growth (NCI-H226 lung),growth (NCI-H322M lung),growth (HOP-62 NSCLC),growth (NCI-H460 lung),growth (HOP-92 NSCLC),growth (NCI-H522 lung),growth (A549/ATCC NSCLC),growth (786-0 renal),growth (COLO 205 colon),growth (DU-145 prostate),growth (MALME-3M melanoma),growth (MDA-MB-231 breast),growth (RXF 393 renal),growth (SF-268 CNS),growth (SF-295 CNS),growth (SF-539 CNS),growth (UACC-257 melanoma),growth (M14 melanoma),growth (K-562 leukemia)
COc1ccc(-c2coc3c(CO)c(O)ccc3c2=O)cc1,79.5%,61.7%,52.9%,53%,32.7%,55.8%,67.2%,90.5%,90.3%,115%,9.29% (active),21.3%,25%,-27.4% (active),22.2%,23.1%,47.9%,90.3%,75.5%,–
Clc1ccc(CN2COc3c(ccc4cccnc34)C2)cc1Cl,13.5%,-11.5% (active),12.3%,-2.68% (active),-26.2% (active),-9.87% (active),-56.7% (active),-4.93% (active),-63.3% (active),12%,6.34% (active),-11.3% (active),19.7%,–,-3.19% (active),-18.6% (active),-36.7% (active),-35.1% (active),-3.94% (active),-34.2% (active)
CC1(C)N=C(N)N=C(N)N1c1ccc(F)c(C(F)(F)F)c1,29.4%,54.1%,51.9%,21.7%,21.6%,45.4%,-8.07% (active),9.86% (active),-4.42% (active),79.8%,38.5%,74.1%,73.5%,–,23.2%,19.5%,23.2%,25.2%,24%,16.9%
CC(NCCC(c1ccccc1)c1ccccc1)c1ccccc1 (stereo not drawn),82%,87.6%,69.8%,97.8%,11.6%,43.3%,74.8%,80.7%,73.4%,-54.9% (active),89.1%,74.1%,83.8%,–,89.2%,62.2%,94.7%,64.4%,71.8%,-44% (active)
CC(C)(C)C(=O)/C=c1/[nH]c(=O)/c(=C/c2ccccc2O)s1,73.1%,76.4%,71.7%,46%,23.8%,80.4%,26.8%,44.2%,87.3%,89.1%,78.6%,66.4%,58.1%,62.7%,61%,60.6%,60.1%,82.1%,30.4%,–
CCc1c2cc(Cl)ccc2n2cc(Cc3ccccc3)[nH]c(=O)c12,94.3%,100%,83.7%,103%,90.9%,96%,104%,106%,109%,97.5%,104%,85.3%,97.4%,116%,95.4%,98.1%,103%,104%,99.9%,–
O=C(Nc1ccc(F)cc1)Nc1ccc(Cl)c([N+](=O)[O-])c1,-1.96% (active),16%,28.4%,38.8%,3.03% (active),-8.16% (active),2.42% (active),17.1%,26.7%,12%,18.9%,27.4%,40%,51.1%,32.7%,8.17% (active),36.2%,34.9%,24%,–
CCC1CN2C(=N1)c1ccccc1-c1cc(Cl)ccc12 (stereo not drawn),23.4%,-40.2% (active),28.3%,5.88% (active),-18.9% (active),-12.2% (active),-28.5% (active),-21.7% (active),-35.4% (active),18.4%,17.4%,-4.57% (active),47.9%,–,25%,12%,17%,-28.8% (active),21.7%,2.32% (active)
S=c1[nH]nc(Cn2c3ccccc3c3ccncc32)o1,107%,107%,106%,95.1%,100%,109%,91.3%,90.7%,99.2%,104%,108%,100%,100%,112%,103%,108%,101%,89.7%,101%,–
Cc1ccc2c(C3C(C#N)=C(N)Oc4cc5ccccc5cc43)cc(=O)oc2c1 (stereo not drawn),41%,87.8%,42.7%,30.1%,12.5%,75.7%,7.76% (active),25.1%,26.2%,2.72% (active),16%,66.4%,50.6%,-11% (active),54.6%,9.32% (active),2.31% (active),67.8%,0.37% (active),–
COC(=O)CCCNS(=O)(=O)c1cc(C(=O)Nc2ccc(NC(=O)c3cc(S(=O)(=O)NCCCC(=O)OC)c(O)c(O)c3O)cc2)c(O)c(O)c1O,92.4%,98.4%,89.4%,98.5%,97.3%,115%,86.1%,83.2%,112%,114%,98.1%,105%,94.7%,107%,91.9%,98.1%,102%,96.2%,98.3%,–
O=[N+]([O-])c1ccc(NS(=O)(=O)c2cc(Cl)ccc2Cl)c2ccccc12,32.5%,65.7%,68.4%,65.7%,46.6%,8.11% (active),10.1%,89.5%,62.9%,73.6%,73%,43.2%,71%,42.6%,47.9%,37.7%,44.9%,33.7%,45.4%,–
FC(F)(F)c1cn(CC2CNC2)c2ncnc(Cl)c12,104%,102%,111%,102%,105%,114%,89.7%,94.3%,107%,106%,108%,122%,100%,112%,99.2%,100%,109%,85.6%,109%,–
O=C(Nc1ccccc1Cl)c1c[nH]c(=O)c(-c2ccc(N3CCCOC4(CC4)C3)cc2)c1,46.9%,50.9%,78%,69.7%,63.8%,70.4%,53.6%,57.8%,68.2%,81.4%,77.6%,70%,77.7%,81.2%,69.8%,55.3%,76%,38%,74.9%,–
C/C(=N/NC(=O)Cn1c2ccccc2c2ccncc21)c1cccs1,98.1%,89.3%,109%,100%,94.6%,92%,85.6%,84.7%,100%,105%,108%,100%,97.4%,98.7%,95.5%,109%,108%,89.9%,104%,–
C=C1C(=O)O[C@H]2[C@H]1CC/C(COC(=O)c1ccc(C#N)cc1)=C\CC[C@@]1(C)O[C@@H]21,54.4%,-0.563% (active),68.1%,61.3%,53.7%,-35.8% (active),-89.6% (active),40.8%,22.9%,-77.7% (active),18.4%,-22.4% (active),2.94% (active),-47.7% (active),56.8%,73.3%,-32.3% (active),52.2%,15.6%,–
CC(=O)c1cc2c(N)c(C(=O)Nc3cccc(Cl)c3)sc2nc1C,91%,87.3%,77.7%,90.4%,45.7%,58.3%,72.9%,39.3%,89.1%,40.7%,87.3%,102%,87.5%,79.7%,93.2%,84.3%,85.3%,82.5%,67.1%,–
